Test results as given in PubChem BioAssay AID2459 (The Scripps Research Institute Molecular Screening Center, 2010).
Some of the results follow. A number with no mark means an inactive call. Calls of active or inactive are those of the source.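 The calls were made as follows: active = average inhibition across triplicates above the hit cutoff set in the primary screen (cut at about 32% in these data); inactive = the rest.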

These compounds were tested against Female germline-specific tumor suppressor gld-1 (Caenorhabditis elegans) (UniProt Q17339) (assay: GLD-1/TGE RNA binding inhibitors, retest, confirmation, biochemical, fluorescence polarization, triplicate (AID 2459;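 also: 0% = GLD-1 with RNA probe and DMSO and 100% = wells lacking GLD-1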)). Conditions: GLD-1/FL-TGE RNA fluorescence polarization, at 5.96 µM, active compounds read high.
Sequence of Female germline-specific tumor suppressor gld-1 (Caenorhabditis elegans) (Q17339 whole entry, looked up): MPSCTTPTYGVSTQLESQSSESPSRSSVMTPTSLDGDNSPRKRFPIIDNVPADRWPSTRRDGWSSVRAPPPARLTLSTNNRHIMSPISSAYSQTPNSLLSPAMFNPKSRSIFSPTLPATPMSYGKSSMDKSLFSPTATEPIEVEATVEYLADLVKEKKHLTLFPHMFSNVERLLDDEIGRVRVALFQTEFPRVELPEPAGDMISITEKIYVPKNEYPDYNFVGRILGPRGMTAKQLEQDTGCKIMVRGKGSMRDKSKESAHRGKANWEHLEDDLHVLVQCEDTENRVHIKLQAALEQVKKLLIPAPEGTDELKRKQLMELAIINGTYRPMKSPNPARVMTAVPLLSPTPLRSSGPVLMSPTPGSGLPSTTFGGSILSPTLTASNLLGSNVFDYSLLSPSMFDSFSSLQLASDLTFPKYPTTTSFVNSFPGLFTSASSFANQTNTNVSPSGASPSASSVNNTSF

First: O=c1[nH]cccc1-c1nc2ccccc2n1Cc1ccc(Cl)cc1
Second: Cc1ccc(/C=N/NC(=O)COc2ccccc2-c2ccccc2)cc1
The inhibition of the first is lower: -6.98% for the first, -5.49% for the second.

Going from `Cc1ccccc1Nc1nc(N)nc(CSc2nnc3ccccn23)n1` to `CNC(=S)NNC(=O)c1oc2nc(-c3ccccc3)cc(-c3ccco3)c2c1N`, the inhibition falls from -3.26% to -4.28%.

Compared with `COC(=O)c1sc(NC(=S)NC(=O)c2ccc(C)cc2)nc1C`, `COC(=O)c1cc(CNC(=O)CC(C)c2ccccc2)ccc1OC` (stereo not given) is lower in inhibition: -1.92% for the first, -6.47% for the second.

Going from `CC1CC(C)CN(S(=O)(=O)c2cccc(C(=O)N3C(=O)c4cccc(N)c4C3=O)c2)C1` (stereo not given) to `O=C1c2ccccc2C(=O)c2c1cccc2N1CCN(CCO)CC1`, the inhibition rises from 1.78% to 16.5%.

First: N#CC1=C(N)C(C#N)(C#N)[C@H](c2ccsc2)[C@H]2COCC=C12
Second: CC(NC(=O)CSc1nc2c(cc1C#N)CN(C)CC2)c1ccccc1 (stereo not given)
The inhibition of the first is higher: 7.34% for the first, -6.45% for the second.

First: Cc1ccc(C)c(S(=O)(=O)N2CCN(C(=O)Nc3ccccc3)CC2)c1
Second: C=C1CCN([C@@H](Cc2ccccc2)C(=O)N2CCOCC2)S(=O)(=O)c2ccccc21
The inhibition of the first is higher: 2.41% for the first, -0.33% for the second.

First: CCCn1c(C2CCCN2c2nc(-c3ccc(C)cc3)cs2)nc2cc(Cl)c(N3CCCCC3)cc21 (stereo not given)
Second: O=C1c2ccccc2-c2ncnc3c(N4CCOCC4)cc(N4CCOCC4)c1c23
The inhibition of the first is higher: -4.07% for the first, -4.23% for the second.

First: COc1ccc2[nH]c(C)c(CCN(Cc3cccs3)C(=S)Nc3ccccc3OC)c2c1
Second: CCCN(CC(=O)Nc1ccccc1OC)C(=O)CCC(=O)c1ccc(F)cc1
The inhibition of the first is lower: -3.16% for the first, -0.97% for the second.

Going from `COc1cc(C(=O)NCc2ccc3c(c2)cc(C)n3C)cc(OC)c1OC` to `Cc1cc2ccccc2n1CCC(=O)O`, the inhibition rises from 5.96% to 10.1%.

Going from `COc1ccc(Nc2ccc([N+](=O)[O-])cn2)cn1` to `COc1cc([C@H](Cc2ccccc2)NC(C)=O)oc(=O)c1`, the inhibition rises from 18.7% to 25.8%.

First: CN(CCOc1ccccc1)C(=O)c1cc(-c2ccco2)nc2ccccc12
Second: Oc1ccc2ccccc2c1N=Nc1nccs1
The inhibition of the first is lower: -3.07% for the first, 8.17% for the second.

Compared with `COC(=O)CCCC1=CC2=CC(=O)C(C)(OC(=O)c3cccs3)C(=O)C2=CN1c1cccc(C#N)c1` (stereo not given), `N#C/C(=C(\O)C(F)(F)F)c1nnc2n1CCCCC2` is lower in inhibition: 8.48% for the first, -8.93% for the second.

With `CN(C)c1ccc(Nc2c3c4c(cccc4n(C)c2=O)C(=O)c2ccccc2-3)cc1` the inhibition was 63.3% (active).
`COCCOC(=O)c1sc(=S)n(CCOC)c1N` was tested, and the inhibition was 47.7% (active).
With `CCOc1cc(C2C(C(=O)OC)=CN(C3CCCC3)C=C2C(=O)OC)cc(Br)c1O` the inhibition was 31.8% (active).
With `COc1ccc(-c2nc(CS(=O)CC(=O)NCc3ccccn3)c(C)o2)cc1` (stereo not given) the inhibition was 61.1% (active).
In the case of `CCOc1ccc2nc(N3CCCN(C(=O)Nc4ccccc4C)CC3)c(C#N)cc2c1`, the inhibition is reported as 52.2% (active).
In the case of `O=c1[nH]c(=O)c2nc3ccccc3nc2[nH]1`, the inhibition is reported as 101% (active).
